Data: PubChem BioAssay AID1159580 (chemical genetic matrix, 2015)
Out of some 5,500 compounds screened, about 2,000 (36%) were called active. Not shown: some 18% with an inconclusive outcome. Rule as the data show it: active = normalized growth mostly below about 0.91 (no sharp cut-off); inconclusive = no clear call, values can overlap the other calls; inactive = mostly above about 0.92. The list shows a part of the results.

Assay: chemical genetic growth profiling, strain panel (AID 1159580);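 also: tested at 20 µM; growth read once vehicle control cultures reached saturation at 30 °C; 1 = growth at the plate median or of vehicle wells; lower values mean less growth of the strain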
Conditions: S. cerevisiae deletion strains, growth OD

Measured: normalized growth

CCCCC/C=C\C/C=C\C/C=C\C/C=C\CCCC(=O)O
active: locus YAL026C, strain drs2, stronger effect = lower value 0.831 | locus YDR137W, strain rgp1, stronger effect = lower value 0.846 | locus YDR392W, strain spt3, stronger effect = lower value 0.474 | locus YER155C, strain BEM2 (second series), stronger effect = lower value 0.746
inactive: locus YAL013W, strain DEP1, stronger effect = lower value 0.987 | locus YAL021C, strain ccr4, stronger effect = lower value 0.986 | locus YAL030W, strain snc1, stronger effect = lower value 0.978 | locus YBL061C, strain skt5, stronger effect = lower value 0.962 | locus YBR009C, strain hhf1, stronger effect = lower value 0.952 | locus YBR021W, strain FUR4, stronger effect = lower value 0.95 | locus YBR023C, strain chs3, stronger effect = lower value 0.963 | locus YBR171W, strain sec66, stronger effect = lower value 0.979 | locus YBR229C, strain ROT2, stronger effect = lower value 0.994 | locus YBR231C, strain swc5, stronger effect = lower value 0.975 | locus YBR279W, strain paf1, stronger effect = lower value 0.976 | locus YCL011C, strain gbp2, stronger effect = lower value 0.971 | locus YCL016C, strain dcc1, stronger effect = lower value 0.974 | locus YCL029C, strain bik1, stronger effect = lower value 0.986 | locus YCL061C, strain MRC1, stronger effect = lower value 0.975 | locus YCL069W, strain vba3, stronger effect = lower value 0.969 | locus YCR088W, strain abp1, stronger effect = lower value 0.975 | locus YDL005C, strain med2, stronger effect = lower value 0.984 | locus YDL035C, strain GPR1, stronger effect = lower value 0.953 | locus YDL040C, strain nat1, stronger effect = lower value 0.97 | locus YDL074C, strain BRE1, stronger effect = lower value 0.916 | locus YDL101C, strain DUN1, stronger effect = lower value 0.989 | locus YDL134C, strain PPH21, stronger effect = lower value 0.984 | locus YDL185W, strain tfp1, stronger effect = lower value 0.974 | locus YDL192W, strain arf1, stronger effect = lower value 0.965 | locus YDR001C, strain nth1, stronger effect = lower value 0.972 | locus YDR069C, strain doa4, stronger effect = lower value 0.993 | locus YDR101C, strain arx1, stronger effect = lower value 0.968 | locus YDR150W, strain NUM1, stronger effect = lower value 0.99 | locus YDR159W, strain sac3, stronger effect = lower value 0.926 | locus YDR162C, strain NBP2, stronger effect = lower value 0.967 | locus YDR195W, strain ref2 1.01 | locus YDR297W, strain sur2, stronger effect = lower value 0.972 | locus YDR318W, strain mcm21, stronger effect = lower value 0.957 | locus YDR334W, strain swr1, stronger effect = lower value 0.969 | locus YDR335W, strain msn5, stronger effect = lower value 0.971 | locus YDR388W, stronger effect = lower value 0.979 | locus YDR502C, strain sam2, stronger effect = lower value 0.977 | locus YEL003W, strain gim4, stronger effect = lower value 0.975 | locus YEL037C, strain rad23, stronger effect = lower value 0.974 | locus YEL061C, strain CIN8 (second series), stronger effect = lower value 0.966 | locus YEL061C, strain CIN8, stronger effect = lower value 0.982 | locus YER015W, strain faa2, stronger effect = lower value 0.973 | locus YER016W, strain bim1, stronger effect = lower value 0.978 | locus YER110C, stronger effect = lower value 0.976 | locus YER111C, strain swi4, stronger effect = lower value 0.963 | locus YER155C, strain BEM2, stronger effect = lower value 0.984 | locus YER167W, strain BCK2, stronger effect = lower value 0.945 | locus YFR010W, strain ubp6, stronger effect = lower value 0.974 | locus YGL078C, strain dbp3, stronger effect = lower value 0.951 | locus YGL086W, strain mad1, stronger effect = lower value 0.976 | locus YGL167C, strain pmr1, stronger effect = lower value 0.958 | locus YGL173C, strain kem1, stronger effect = lower value 0.96 | locus YGL227W, strain vid30, stronger effect = lower value 0.988 | locus YGL240W, strain doc1, stronger effect = lower value 0.963 | locus YGL248W, strain PDE1, stronger effect = lower value 0.985 | locus YGL253W, strain hxk2, stronger effect = lower value 0.974 | locus YGR078C, strain PAC10, stronger effect = lower value 0.945 | locus YGR135W, strain pre9, stronger effect = lower value 0.971 | locus YGR229C, strain SMI1, stronger effect = lower value 0.877 | locus YGR252W, strain gcn5, stronger effect = lower value 1.01 | locus YHR013C, strain ard1, stronger effect = lower value 0.855 | locus YHR027C, strain rpn1, stronger effect = lower value 0.981 | locus YHR030C, strain SLT2, stronger effect = lower value 0.97 | locus YHR079C, strain IRE1 (second series), stronger effect = lower value 0.967 | locus YHR094C, strain hxt1, stronger effect = lower value 0.947 | locus YHR129C, strain ARP1, stronger effect = lower value 0.992 | locus YHR142W, strain chs7, stronger effect = lower value 0.931 | locus YHR200W, strain rpn10, stronger effect = lower value 0.987 | locus YIL066C, strain RNR3, stronger effect = lower value 0.977 | locus YIL073C, strain SPO22, stronger effect = lower value 0.862 | locus YIR030C, strain dcg1, stronger effect = lower value 0.985 | locus YJL092W, strain hpr5, stronger effect = lower value 0.978 | locus YJL095W, strain BCK1 (second series), stronger effect = lower value 0.972 | locus YJL095W, strain BCK1, stronger effect = lower value 0.92 | locus YJL115W, strain asf1, stronger effect = lower value 0.97 | locus YJL129C, strain trk1, stronger effect = lower value 0.929 | locus YJL134W, strain LCB3, stronger effect = lower value 1.02 | locus YJL154C, strain vps35, stronger effect = lower value 0.979 | locus YJL164C, strain tpk1, stronger effect = lower value 0.97 | locus YJL166W, strain qcr8, stronger effect = lower value 0.959 | locus YJL168C, strain set2, stronger effect = lower value 0.986 | locus YJL187C, strain SWE1 (second series), stronger effect = lower value 0.983 | locus YJL187C, strain SWE1, stronger effect = lower value 0.978
